Measured values reported in PubChem BioAssay AID1159580 (chemical genetic matrix, 2015).
Hit rate of the full screen: of about 5,500 compounds, about 2,000 (36%) were called active. Another 18% or so got no clear call; they are omitted. Rule as the data show it: active = normalized growth mostly below about 0.91 (no sharp cut-off); inconclusive = no clear call, values can overlap the other calls; inactive = mostly above about 0.92. The list shows a part of the results.

Assay: chemical genetic growth profiling, strain panel (AID 1159580);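 also: tested at 20 µM; growth read once vehicle control cultures reached saturation at 30 °C; 1 = growth at the plate median or of vehicle wells; lower values mean less growth of the strain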
Details: growth OD

Measured: normalized growth

Cn1nnnc1SCC1=C(C(=O)O)N2C(=O)C(NC(=O)C(O)c3ccccc3)C2SC1 (configuration not stated)
inactive: S. cerevisiae deletion strains, locus YJR075W, strain HOC1, stronger effect = lower value 1.01 | S. cerevisiae deletion strains, locus YKL009W, strain mrt4, stronger effect = lower value 1.01 | S. cerevisiae deletion strains, locus YKL068W, stronger effect = lower value 1.01 | S. cerevisiae deletion strains, locus YKL085W, strain MDH1 (second series), stronger effect = lower value 1.01 | S. cerevisiae deletion strains, locus YKL085W, strain MDH1, stronger effect = lower value 1.01 | S. cerevisiae deletion strains, locus YKL160W, strain elf1, stronger effect = lower value 0.95 | S. cerevisiae deletion strains, locus YKL190W, strain CNB1, stronger effect = lower value 1.02 | S. cerevisiae deletion strains, locus YKR001C, strain vps1, stronger effect = lower value 1 | S. cerevisiae deletion strains, locus YKR026C, strain gcn3, stronger effect = lower value 0.974 | S. cerevisiae deletion strains, locus YKR091W, strain srl3, stronger effect = lower value 0.981 | S. cerevisiae deletion strains, locus YLL001W, strain dnm1, stronger effect = lower value 0.955 | S. cerevisiae deletion strains, locus YLL026W, stronger effect = lower value 0.989 | S. cerevisiae deletion strains, locus YLL041C, strain sdh2, stronger effect = lower value 0.968 | S. cerevisiae deletion strains, locus YLR027C, strain aat2, stronger effect = lower value 0.982 | S. cerevisiae deletion strains, locus YLR039C, strain RIC1, stronger effect = lower value 0.991 | S. cerevisiae deletion strains, locus YLR058C, strain SHM2, stronger effect = lower value 1.02 | S. cerevisiae deletion strains, locus YLR102C, strain apc9, stronger effect = lower value 1 | S. cerevisiae deletion strains, locus YLR113W, strain HOG1, stronger effect = lower value 0.938 | S. cerevisiae deletion strains, locus YLR221C, strain rsa3, stronger effect = lower value 0.98 | S. cerevisiae deletion strains, locus YLR258W, strain gsy2, stronger effect = lower value 0.981 | S. cerevisiae deletion strains, locus YLR262C, strain YPT6 (second series), stronger effect = lower value 0.973 | S. cerevisiae deletion strains, locus YLR262C, strain YPT6, stronger effect = lower value 1.1 | S. cerevisiae deletion strains, locus YLR268W, strain sec22, stronger effect = lower value 0.988 | S. cerevisiae deletion strains, locus YLR320W, strain mms22, stronger effect = lower value 0.952 | S. cerevisiae deletion strains, locus YLR330W, strain CHS5, stronger effect = lower value 1.01 | S. cerevisiae deletion strains, locus YLR342W, strain FKS1 (second series), stronger effect = lower value 1.02 | S. cerevisiae deletion strains, locus YLR342W, strain FKS1, stronger effect = lower value 0.972 | S. cerevisiae deletion strains, locus YLR357W, strain rsc2, stronger effect = lower value 0.952 | S. cerevisiae deletion strains, locus YLR370C, strain arc18, stronger effect = lower value 0.967 | S. cerevisiae deletion strains, locus YLR371W, strain rom2, stronger effect = lower value 0.999 | S. cerevisiae deletion strains, locus YLR384C, strain iki3, stronger effect = lower value 0.962 | S. cerevisiae deletion strains, locus YLR418C, strain cdc73, stronger effect = lower value 1 | S. cerevisiae deletion strains, locus YML016C, strain PPZ1, stronger effect = lower value 1.01 | S. cerevisiae deletion strains, locus YML032C, strain rad52, stronger effect = lower value 1 | S. cerevisiae deletion strains, locus YML120C, strain ndi1, stronger effect = lower value 0.964 | S. cerevisiae deletion strains, locus YML124C, strain tub3, stronger effect = lower value 1.01 | S. cerevisiae deletion strains, locus YMR058W, strain fet3, stronger effect = lower value 0.966 | S. cerevisiae deletion strains, locus YMR078C, strain ctf18, stronger effect = lower value 1 | S. cerevisiae deletion strains, locus YMR125W, strain sto1, stronger effect = lower value 0.973 | S. cerevisiae deletion strains, locus YMR129W, stronger effect = lower value 0.981 | S. cerevisiae deletion strains, locus YMR205C, strain PFK2, stronger effect = lower value 0.959 | S. cerevisiae deletion strains, locus YMR223W, strain ubp8, stronger effect = lower value 1.01 | S. cerevisiae deletion strains, locus YMR231W, strain pep5, stronger effect = lower value 0.971 | S. cerevisiae deletion strains, locus YMR263W, strain SAP30, stronger effect = lower value 1.03 | S. cerevisiae deletion strains, locus YMR307W, strain GAS1, stronger effect = lower value 0.993 | S. cerevisiae deletion strains, locus YNL067W, strain RPL9B, stronger effect = lower value 1.03 | S. cerevisiae deletion strains, locus YNL071W, strain lat1, stronger effect = lower value 0.978 | S. cerevisiae deletion strains, locus YNL128W, strain TEP1, stronger effect = lower value 1.03 | S. cerevisiae deletion strains, locus YNL153C, strain GIM3, stronger effect = lower value 1.03 | S. cerevisiae deletion strains, locus YNL183C, strain NPR1, stronger effect = lower value 0.926 | S. cerevisiae deletion strains, locus YNL209W, strain ssb2, stronger effect = lower value 0.982 | S. cerevisiae deletion strains, locus YNL233W, strain BNI4, stronger effect = lower value 1.02 | S. cerevisiae deletion strains, locus YNL248C, strain rpa49, stronger effect = lower value 0.968 | S. cerevisiae deletion strains, locus YNL250W, strain rad50, stronger effect = lower value 1.01 | S. cerevisiae deletion strains, locus YNL271C, strain bni1, stronger effect = lower value 1.01 | S. cerevisiae deletion strains, locus YNL298W, strain CLA4, stronger effect = lower value 1.01 | S. cerevisiae deletion strains, locus YNL307C, strain MCK1, stronger effect = lower value 1 | S. cerevisiae deletion strains, locus YNL322C, strain KRE1 (second series), stronger effect = lower value 0.97 | S. cerevisiae deletion strains, locus YNL322C, strain KRE1, stronger effect = lower value 1.02 | S. cerevisiae deletion strains, locus YNR049C, strain mso1, stronger effect = lower value 0.972 | S. cerevisiae deletion strains, locus YNR052C, strain pop2, stronger effect = lower value 0.997 | S. cerevisiae deletion strains, locus YOL006C, strain TOP1, stronger effect = lower value 1.05 | S. cerevisiae deletion strains, locus YOL012C, strain htz1 0.993 | S. cerevisiae deletion strains, locus YOL147C, strain pex11, stronger effect = lower value 0.999 | S. cerevisiae deletion strains, locus YOR001W, strain rrp6, stronger effect = lower value 0.967 | S. cerevisiae deletion strains, locus YOR061W, strain CKA2, stronger effect = lower value 1.02 | S. cerevisiae deletion strains, locus YOR069W, strain VPS5, stronger effect = lower value 1.01 | S. cerevisiae deletion strains, locus YOR070C, strain gyp1, stronger effect = lower value 0.979 | S. cerevisiae deletion strains, locus YOR080W, strain dia2, stronger effect = lower value 0.97 | S. cerevisiae deletion strains, locus YOR083W, strain WHI5, stronger effect = lower value 0.958 | S. cerevisiae deletion strains, locus YOR106W, strain vam3, stronger effect = lower value 0.945 | S. cerevisiae deletion strains, locus YOR136W, strain idh2, stronger effect = lower value 0.995 | S. cerevisiae deletion strains, locus YOR144C, strain elg1, stronger effect = lower value 1 | S. cerevisiae deletion strains, locus YOR184W, strain ser1, stronger effect = lower value 0.99 | S. cerevisiae deletion strains, locus YOR231W, strain MKK1, stronger effect = lower value 0.996 | S. cerevisiae deletion strains, locus YOR265W, strain rbl2, stronger effect = lower value 0.975 | S. cerevisiae deletion strains, locus YOR270C, strain vph1, stronger effect = lower value 0.974 | S. cerevisiae deletion strains, locus YOR290C, strain snf2, stronger effect = lower value 0.924 | S. cerevisiae deletion strains, locus YOR316C, strain cot1, stronger effect = lower value 0.996 | S. cerevisiae deletion strains, locus YPL051W, strain arl3, stronger effect = lower value 0.964 | S. cerevisiae deletion strains, locus YPL055C, strain LGE1, stronger effect = lower value 1.07 | S. cerevisiae deletion strains, locus YPL078C, strain atp4, stronger effect = lower value 0.968 | S. cerevisiae deletion strains, locus YPL106C, strain sse1, stronger effect = lower value 0.958 | S. cerevisiae deletion strains, locus YPL240C, strain hsp82, stronger effect = lower value 0.991 | S. cerevisiae deletion strains, locus YPL241C, strain CIN2, stronger effect = lower value 1.01 | S. cerevisiae deletion strains, locus YPL256C, strain CLN2, stronger effect = lower value 0.987 | S. cerevisiae deletion strains, locus YPR119W, strain clb2, stronger effect = lower value 0.991 | S. cerevisiae deletion strains, locus YPR141C, strain kar3, stronger effect = lower value 1 | S. cerevisiae deletion strains, locus YPR163C, strain tif3, stronger effect = lower value 0.994 | S. cerevisiae deletion strains, locus YPR167C, strain met16, stronger effect = lower value 1.01 | S. cerevisiae deletion strains, strain wtn01, stronger effect = lower value 1 | S. cerevisiae strains, strain wild type, stronger effect = lower value 1.02
